# About 430 (29%) of roughly 1,500 compounds were called active. How the calls were made is not given here. A selection follows. Measured potencies and affinities stand elsewhere.
# Test: glucose-independent GLuc insulin release activation – cell-based, INS-1E, Gaussia luciferase, luminescence, cherry-pick, counter-screen for glucose-dependent insulin secretion activators, dose response (AID 977606)
# Conditions: INS-1E Gaussia luciferase insulin secretion, no glucose, 100% = twice neutral-control luminescence; series mostly up to 35 µM
row,Compound,outcome
1,Nc1nc(SCc2nc3scc(-c4ccccc4)c3c(=O)[nH]2)n[nH]1,inactive
2,CCCC(=O)Nc1ccc(N2CCN(S(C)(=O)=O)CC2)cc1,inactive
3,O=C(O)CCCNC(=O)c1nn(Cc2ccccc2)c(=O)c2ccccc12,inactive
4,C/C=C/c1ccc(OCCN2C(=O)NC(C)(C)C2=O)c(OC)c1,inactive
5,COc1ccc(C2=Nn3c(nnc3-c3ccccc3F)SC2)cc1OCC1CC1,inactive
6,O=C(Nc1nccs1)c1cc(N2CCOCC2)nc2ccccc12,inactive
7,O=C(Nc1cccnc1Cl)C1=NN(c2ccccc2)C(=O)CC1,inactive
8,CS(=O)(=O)N1CCN(c2ccccc2NC(=O)c2ccco2)CC1,inactive
9,CCc1onc(C)c1C(=O)Nc1ccc(N2CCOCC2)cc1,inactive
10,C[C@@H]1CN([C@H](C)CO)C(=O)c2cc(C3=CCCCC3)cnc2O[C@H]1CN(C)C(=O)CN1CCOCC1,inactive
11,CCNc1nc(NCC)nc(N(C)/N=C/c2ccco2)n1,inactive
12,COc1cc(NC(=O)c2c(-c3ccccc3Cl)noc2C)c2ncccc2c1,inactive
13,CCc1ccc(N(C2C=CS(=O)(=O)C2)S(=O)(=O)c2ccccc2)cc1 (configuration not stated),inactive
14,COc1ccc(CCNC(=O)Cc2ccc3c(c2)OCO3)cc1OC,inactive
15,COc1ccc(CC(=O)c2ccc(OC)c(OC)c2)cc1,inactive
16,COc1ccc(C(=O)NCC(=O)OCC(=O)NC2CCCCCC2)cc1OC,inactive
17,COC(=O)C1C(=O)NC(SC)=C(C#N)C1c1ccccc1 (configuration not stated),inactive
18,COc1cccc(CNC(=O)N[C@@H](CC(C)C)C(=O)O)c1,inactive
19,COc1ccc(C2N(c3ccccc3)C(=O)C2(F)F)cc1OC (configuration not stated),inactive
20,COC(=O)C1=C(C)NC(=S)NC1c1cccc(OC)c1 (configuration not stated),inactive
21,Cc1cccc(C2N=C(N)Nc3nc4ccccc4n32)c1 (configuration not stated),inactive
22,CCOc1ccc(C(=O)NCC(=O)Nc2cc(C)ccn2)cc1OCC,inactive
23,CCCN(Cc1nnc(-c2ccccc2Cl)o1)C(=O)c1cc2ccccc2o1,inactive

row,Compound,outcome
1,c1ccc2nc3c(nc2c1)c1ccccc1n3CCN1CCOCC1,inactive
2,COc1ccc(CCN(C)C(=O)C(CCSC)NC(=O)c2ccco2)cc1OC (configuration not stated),inactive
3,CC(=O)Nc1ccc(S(=O)(=O)Nc2ccc3c(c2)n(C)c(=O)n3C)c(C)c1,inactive
4,COc1nc(N2CCOCC2)nc(-n2cccc2)n1,inactive
5,COc1ccc(S(=O)(=O)N(C)c2ccc(C(=O)NCC3CCCO3)cc2)cc1OC (configuration not stated),inactive
6,COc1ccc(-c2c(NC(=O)c3ccco3)oc3ccc(Cl)cc3c2=O)cc1,inactive
7,Cc1ccnc(NC(=O)CNC(=O)c2ccco2)c1,inactive
8,CCC(=O)Nc1cc2nn(-c3ccc(OC)cc3)nc2cc1C,inactive
9,Cc1ccc(C2(C)NC(=O)N(CC(=O)Nc3ccc(-c4nc5ccc(C)cc5s4)cc3)C2=O)cc1 (configuration not stated),inactive
10,COc1ccc(-c2nc(CCNC(=O)c3ccco3)cs2)cc1OC,inactive
11,CCOc1cc(NC(=O)c2ccco2)c(OCC)cc1NC(=O)c1cc(OC)c(OC)c(OC)c1,inactive
12,COc1ccc(S(=O)(=O)N2CCCCC2)cc1NC(=O)C1CC1C (configuration not stated),inactive
13,CC(Oc1ccc2c3c(c(=O)oc2c1)CCCC3)C(=O)NCc1cccnc1 (configuration not stated),inactive
14,Cc1ccc(Nc2ncnc3sccc23)c(C)c1,inactive
15,O=C(CN1C(=O)NC(Cc2c[nH]c3ccccc23)C1=O)NCCc1ccccc1 (configuration not stated),inactive
16,O=C(Nc1ccc(NC(=O)c2cccs2)cc1)c1ccc(Br)o1,inactive
17,O=C(Nc1nnc(CCS(=O)(=O)c2ccc3ccccc3c2)s1)c1cccs1,inactive
18,CS(=O)(=O)N1CCCCC1c1cc(C(=O)Nc2cccc(C#N)c2)no1 (configuration not stated),inactive
19,CN(c1ccc(F)cc1)S(=O)(=O)c1ccc(Cl)c(C(=O)NCC2CCCO2)c1 (configuration not stated),inactive
20,Cc1cc(C)nc(NC(=O)c2ccc(Cl)cc2Cl)n1,inactive
21,COc1cc(Cl)c(C)cc1NC(=O)c1ccccc1NC(=O)CN1CCN(C(C)=O)CC1,inactive
22,O=C(CNC(=O)c1ccco1)N/N=C/c1ccc(C(=O)O)cc1,inactive
23,COCCN(CCOC)Cc1cc(=O)oc2cc(C)c(C)cc12,inactive

row,Compound,outcome
1,COc1cccc2cc(-c3cc(=O)oc4cc(C)c(O)cc34)oc12,inactive
2,Cc1c(OCC(=O)NCc2ccccn2)ccc2c3c(c(=O)oc12)CCCC3,inactive
3,Cc1sc2ncn(CC(=O)NCc3ccccc3)c(=O)c2c1C,inactive
4,O=C1NC(=O)C2(CCCCC2C2CCCCC2)N1 (configuration not stated),inactive
5,COc1ccccc1CNC(=O)CCS(=O)(=O)Cc1ccc(C)cc1,inactive
6,Cc1cc(C)c(CSc2nnnn2-c2ccc(C(=O)O)cc2)c(C)c1,inactive
7,CC(C)c1cc(C(C)C)n2nc(N)nc2n1,inactive
8,CN1CCSc2ccc(C(=O)Nc3cccc(F)c3)cc21,inactive
9,CC(=O)c1ccc(OCC(=O)N(C2CCCCC2)C2CCS(=O)(=O)C2)cc1 (configuration not stated),inactive
10,Cc1ccc(C(=O)N2CCN3C(=O)c4ccccc4C23c2ccccc2)cc1 (configuration not stated),inactive
11,COc1cc2cnc(-c3cccnc3)cc2cc1OC,inactive
12,Cc1ccc(S(=O)(=O)NCc2csc(-c3cccs3)n2)cc1,inactive
13,COc1cc2[nH]c(-c3ccc(C)cc3)cc(=O)c2cc1OC,inactive
14,O=C(Cn1[nH]c(=O)c2ccccc2c1=O)OCC(=O)c1ccc(F)cc1,inactive
15,C=CCN(CC=C)S(=O)(=O)c1ccc(C(=O)Nc2sc3c(c2C(N)=O)CCCCC3)cc1,inactive
16,CCN(Cc1ccccc1)S(=O)(=O)c1ccccc1Br,inactive
17,CCOCCCNC(=O)c1oc2ccc3c(c2c1C)C(O)CC(C)(C)O3 (configuration not stated),inactive
18,NC(=O)c1ncn([C@@H]2O[C@H](C(=O)N[C@H](Cc3ccccc3)C(=O)O)[C@@H](O)[C@H]2O)n1,inactive
19,CCc1nc2c(OCc3ccccc3C(=O)OC)cccn2c1N(C)C(=O)c1ccncc1,inactive
20,Cc1cccc(C)c1NC(=O)C1c2ccccc2Oc2ccccc21,inactive
21,O=c1[nH]c2cc(Cl)ccc2n(CCNc2ncc(C(F)(F)F)cc2Cl)c1=O,inactive
22,O=C(c1cc(-c2ccccc2)nc2ccccc12)N1CCCC1,inactive
23,Nn1c(C2CCCCC2)nc2ccccc2c1=O,inactive

row,Compound,outcome
1,CNC(=O)c1cc(C(=O)c2ccccc2Br)c[nH]1,inactive
2,CSc1ccc(C(=O)C2CCCN(C(=O)c3ccc4c(c3)no[n+]4[O-])C2)cc1 (configuration not stated),inactive
3,CN(C(=O)[C@H]1O[C@@H](n2cnc(C(N)=O)n2)[C@H](O)[C@@H]1O)c1ccccc1,inactive
4,CC(=O)Nc1c(C(=O)C2CC2)oc2ccccc12,inactive
5,Cc1ccc(-c2cnc3cccnn23)cc1F,inactive
6,CCN(c1ccccc1)S(=O)(=O)c1ccc(OC)c(OC)c1,inactive
7,O=S(=O)(c1ccc(=S)[nH]c1)N1CCCCCC1,inactive
8,CCC(=O)Nc1cc(C(C)(C)C)ccc1C(C)=O,inactive
9,COc1ccc(C(=O)Nc2nnc(-c3cccs3)s2)cc1,inactive
10,Cc1ccccc1C(=O)NC1CCSC1=O (configuration not stated),inactive
11,Cc1cc2nc(-c3ccccc3O)[nH]c2cc1C,inactive
12,c1csc(CNc2nc(Oc3ccncc3)c3sccc3n2)c1,inactive
13,O=C(Cn1cc(C(F)(F)F)ccc1=O)NCC1CCCO1 (configuration not stated),inactive
14,Cc1ccccc1Nc1c(-c2ccncc2)nc2ccc(Cl)cn12,inactive
15,O=C(O)c1c(NC(=O)N2CCOCC2)sc2c1CCCC2,inactive
16,O=c1c(C(c2ccccc2)c2c(O)sc3ccccc3c2=O)c(O)sc2ccccc12,inactive
17,Cn1c(=O)c2c(nc3n2CCCN3CCc2ccccc2)n(C)c1=O,inactive
18,COc1ccc(N2CC(C(=O)N3CCc4ccccc43)CC2=O)cc1 (configuration not stated),inactive
19,COc1ccc(-c2[nH]c3ccccc3c2SCCN)cc1,inactive
20,O=C1CSC(c2ccccc2)N1c1ccc(F)cc1F (configuration not stated),inactive
21,CCc1nc2c(OCCC3CCCCC3)cccn2c1N(C)C(=O)c1ccco1,inactive
22,O=C(O)CC(CC(=O)Nc1ccc(C(=O)O)cc1)c1ccccc1 (configuration not stated),inactive
23,CC1CCN(C(=O)c2cccc(S(=O)(=O)N3CCN(c4ccccc4)CC3)c2)CC1,inactive

row,Compound,outcome
1,O=C(COC(=O)c1cccnc1Cl)Nc1cc(S(=O)(=O)N2CCCCCC2)ccc1Cl,inactive
2,CC(=O)NN1C(=O)c2ccccc2NC1c1ccccc1O (configuration not stated),inactive
3,CN1CCN(c2ccc(CNC(=O)C3(C)Cc4c(-c5ccccc5)ccnc4O3)cc2)CC1 (configuration not stated),inactive
4,O=C(NC1CCCCC1)c1cccnc1Sc1ccccc1,inactive
5,COc1ccc(-c2nc(-c3cccnc3)no2)cc1OC,inactive
6,COc1ccc(C(=O)Nc2nnc(-c3ccco3)s2)cc1,inactive
7,CCn1nc(C)c(NC(=O)c2cnn3c(C(F)F)cc(-c4ccccc4)nc23)c1C,inactive
8,CCCc1cc(NCC2CCCO2)n2c(nc3ccccc32)c1C#N (configuration not stated),inactive
9,COc1ccc(CCN(C)C(=O)Cn2c(=O)oc3ccccc32)cc1OC,inactive
10,CCc1nnc(NC(=O)C(c2ccccc2)c2ccccc2)s1,inactive
11,CCc1nc2c(OCc3ccccc3C)cccn2c1N(C)C(=O)c1ccco1,inactive
12,O=S(=O)(Nc1ncnc2sc3c(c12)CCC3)c1cc(F)ccc1F,inactive
13,CCN(CC)C(=O)n1c(Cc2ccccc2)nc2ccccc21,inactive
14,Cc1ccc(S(=O)(=O)/N=C(/Nc2cccc(O)c2)c2ccccc2)cc1,inactive
15,COc1cccc(CNC(=O)c2cccnc2Sc2ccccc2)c1,inactive
16,CCOc1ncccc1C(=O)NCc1cccc(OC)c1,inactive
17,Cc1c(-c2cccc(Cl)c2)nc2ccccc2c1C(=O)NC1CC1,inactive
18,COc1ccc(CN(C)C(=O)Cn2cc(C)c(=O)[nH]c2=O)cc1OC,inactive
19,COc1ccc(-c2cc(NC=O)c3ncc(-c4ccc(OC)c(OC)c4)n3c2)cc1,inactive
20,CC(=O)Nc1cc(-c2ccc(N3CCN(C)CC3)cc2)cn2c(-c3cccc(C(=O)N(C)C)c3)cnc12,inactive

# — PubChem BioAssay AID977606 (Broad Institute, 2014)
